# Measurements as given in PubChem BioAssay (NCI).
# About 83,000 compounds went through this panel and 20% of them were active in at least one assay; those are over-represented in the sample as a whole.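 How to read the values: 0–100, growth inhibition (40 = 60% inhibited); 0, no net growth; -100 to 0, cell death (-40 = 40% of starting cells died; -100 = all dead).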 Values without a mark were called inactive. Calls of active or inactive are those of the source. Rule for the calls: active = growth percent below 10; inactive = the rest.
# What was measured:
# Experiment in all cases: NCI-60 one-dose screen, 48 h (100 = growth as untreated, 0 = no growth, -100 = all killed)
# Conditions in all cases: 10 µM unless noted
# RPMI-8226 leukemia = system: RPMI-8226 leukemia
# OVCAR-8 ovarian = system: OVCAR-8 ovarian
# OVCAR-5 ovarian = system: OVCAR-5 ovarian
# OVCAR-4 ovarian = system: OVCAR-4 ovarian
# SK-OV-3 ovarian = system: SK-OV-3 ovarian
# IGROV1 ovarian = system: IGROV1 ovarian
# OVCAR-3 ovarian = system: OVCAR-3 ovarian
# HS 578T breast = system: HS 578T breast
# NCI/ADR-RES ovarian = system: NCI/ADR-RES ovarian
Compound,growth (RPMI-8226 leukemia),growth (OVCAR-8 ovarian),growth (OVCAR-5 ovarian),growth (OVCAR-4 ovarian),growth (SK-OV-3 ovarian),growth (IGROV1 ovarian),growth (OVCAR-3 ovarian),growth (HS 578T breast),growth (NCI/ADR-RES ovarian)
CCCCN(C)N=Nc1ccc(C(N)=O)cc1,114%,107%,99.2%,107%,121%,89.1%,103%,101%,106%
Cc1cc(N2CCCC2)nc(N(CCCNc2ccnc3cc(Cl)ccc23)Cc2ccccn2)n1,28%,49.2%,59.6%,81%,76.5%,50.7%,59.5%,72.6%,39.2%
COc1cc(-c2nc3sccn3c2-c2ccnc(NCCCNS(=O)(=O)c3ccc(F)cc3)n2)ccc1F,9.51% (active),26.7%,112%,51.9%,90.4%,69.6%,65.9%,92.6%,34.2%
C#C[C@]1(O)CC[C@H]2[C@@H]3CC=C4c5sc(Nc6ccccc6)nc5CC[C@]4(C)[C@H]3CC[C@@]21C,-32.1% (active),33.8%,52%,51.6%,-35.3% (active),46.7%,31.5%,-19.9% (active),38.2%
OC(COc1ccccc1Cl)CN1CCN(c2cccc(Cl)c2)CC1 (centres undefined),115%,91.9%,97.8%,110%,109%,122%,113%,112%,113%
CC[C@H](C)C(=O)O[C@H]1CCC=C2C=C[C@H](C)[C@H](CC[C@@H]3CC=CC(=O)O3)[C@H]21,0.207% (active),82%,112%,103%,99.6%,83.9%,73.2%,109%,90.9%
COc1cc(CCCO)c(OC)c(OC)c1OC,112%,107%,103%,102%,107%,109%,111%,102%,104%
C[C@H](C(=O)Nc1ccc(S(N)(=O)=O)cc1)S(=O)(=O)c1ccccc1,110%,99.1%,111%,105%,106%,98.9%,117%,101%,99.3%
COc1cccc2nc3n(c12)C(c1c(F)cccc1F)SC3 (centres undefined),70.4%,103%,80.8%,97.4%,101%,7.38% (active),132%,92.7%,95.7%
O=C(N=c1oc2ccccc2cc1-c1cc2ccccc2[nH]1)Nc1ccc(Cl)cc1,88.3%,99.7%,101%,91.9%,89.4%,59.7%,103%,96.5%,98.7%
CCCCNc1nc(NN2C(=O)c3cccc4cccc(c34)C2=O)nc(-n2cnc3ccccc32)n1,86.9%,93.3%,83.8%,67.7%,99.3%,80.4%,86.3%,81.9%,91.5%
COc1ccc(/C=C/c2c(C(=O)/C=C/c3ccc(C(F)(F)F)cc3)c(C)nc3ccccc23)cc1,-25.7% (active),9.68% (active),-33.6% (active),-6.41% (active),27.3%,-57.2% (active),-71% (active),1.9% (active),2.01% (active)
CCC12CCC[N+]3([O-])CCC4(C(=Nc5ccccc54)C(O)(C(=O)OC)C1)C23 (centres undefined),99.9%,102%,93.6%,106%,103%,138%,106%,92.7%,103%
CCc1ccccc1-n1c(N)c(C#N)c(-c2ccc(Cl)cc2)c(C#N)c1=O,84.2%,111%,108%,93.3%,108%,87%,107%,92.2%,102%
COc1ccc([C@H]2c3cc(OC)c(OC)cc3C=C(C=O)C2CO)cc1OC (some centres undefined),61.5%,60.8%,106%,63.5%,73.3%,34.1%,-30.6% (active),14.2%,70.8%
CCCCCCN1C(=O)/C(=c2\sc3n(c2=O)C2C(NN=3)N(CC)C(=O)N2CC)c2ccccc21 (centres undefined),44.6%,-22.3% (active),32.4%,-35.5% (active),54.8%,24.2%,-50.2% (active),4.83% (active),-23.1% (active)
